PubChem BioAssay (Tox21)
Results filed as inconclusive are left out. Unmarked numbers belong to inactive results. The source made the active and inactive calls. The call rests on the fitted dose curve.

Target: Thyrotropin receptor (Homo sapiens) (UniProt P16473)
Assay: qHTS assay to identify small molecule antagonists of the thyroid stimulating hormone receptor (TSHR) signaling pathway (AID 1259385); further: nearly all actives have a fitted effect of over 20% in size
Settings: TSHR-HEK293 cAMP HTRF, TSH-stimulated antagonist mode; series mostly up to 92.4 µM; activity change, negative = inhibition: at the top concentration
Excerpt: U.S. Tox21 Program National Center for Advancing Translational Sciences [NCATS] NIH Chemical Genomics Center [NCGC] U.S. Environmental Protection Agency [EPA] National Institutes of Environmental Health Sciences [NIEHS] National Toxicology Program [NTP] U.S. Food and Drug Administration [FDA] Tox21 Assay Overview: TSHR is the receptor for thyrotropin (thyroid stimulating hormone or TSH), a member of the glycoprotein hormone family. TSH is released by the anterior pituitary gland and is the main regulator of thyroid gland growth and development. Upon binding circulating thyrotropin, a G-protein signal cascade activates adenylyl cyclase and […] cAMP concentration is increased. cAMP is a key second messenger involved extensively in cellular signal transduction pathways associated with the majority of G-protein coupled receptors (GPCRs). The activation of these GPCRs by neurotransmitters, lipids, nucleotides, peptides and hormones results in the activation or the inhibition of plasma membrane-bound adenylate cyclase through heterotrimeric G-proteins. A cell-based TSHR assay can be used to screen chemical compounds that modulate TSHR either in agonist or antagonist mode.
Tox21 Assay Protocol Summary: TSHR-Hek293 cells were dispensed at 800 cells/4uL/well in 1536-well white plates using a Multidrop dispenser. After the assay plates were incubated at a 37C/5% CO2 incubator for 18 hrs, 23 nL of compounds dissolved in DMSO, positive controls or DMSO only was transferred to the assay plate by a pin tool, followed by 1 ul medium containing Ro20-1724. For the antagonist mode screening, 1 uL of TSH was added on the top of the cell/compound mixtures to achieve a final agonist concentration of 1.5 ng/mL. After 30 min of incubation at room temperature, 2.5 ul/well of cAMP-d2 and 2.5 ul/well of anti-cAMP-cryptate were added respectively into the assay plates using a Flying Reagent Dispenser. The plates were incubated at room temperature for 1 hr. The fluorescence intensity in the plates was measured using an Envision plate reader. Each test compound was measured at 15 concentrations and in triplicates.
On the % scale 0 is the no-effect control and ±100 the full control effect; potency means the concentration at half of the fitted maximal effect.

Sequence of Thyrotropin receptor (Homo sapiens) (P16473 whole entry, looked up): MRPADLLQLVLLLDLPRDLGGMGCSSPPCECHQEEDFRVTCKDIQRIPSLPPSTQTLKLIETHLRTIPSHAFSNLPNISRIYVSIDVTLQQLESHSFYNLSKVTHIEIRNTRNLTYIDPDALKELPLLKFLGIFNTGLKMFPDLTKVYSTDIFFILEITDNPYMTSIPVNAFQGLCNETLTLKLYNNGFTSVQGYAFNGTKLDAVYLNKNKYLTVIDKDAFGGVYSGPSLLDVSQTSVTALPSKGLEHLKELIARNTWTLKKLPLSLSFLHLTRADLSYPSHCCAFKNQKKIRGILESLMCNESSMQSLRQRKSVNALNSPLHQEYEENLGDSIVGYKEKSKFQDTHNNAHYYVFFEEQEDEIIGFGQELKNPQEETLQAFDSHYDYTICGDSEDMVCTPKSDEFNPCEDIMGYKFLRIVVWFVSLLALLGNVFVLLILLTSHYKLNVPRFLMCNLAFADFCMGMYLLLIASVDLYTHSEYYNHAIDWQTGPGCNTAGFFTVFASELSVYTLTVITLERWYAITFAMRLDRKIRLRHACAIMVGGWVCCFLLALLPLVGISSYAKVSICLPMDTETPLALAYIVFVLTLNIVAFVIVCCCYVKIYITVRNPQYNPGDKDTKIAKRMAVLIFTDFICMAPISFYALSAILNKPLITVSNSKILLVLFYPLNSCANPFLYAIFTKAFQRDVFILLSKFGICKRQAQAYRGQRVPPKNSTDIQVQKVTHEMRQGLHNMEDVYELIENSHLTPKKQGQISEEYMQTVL

SMILES	activity change, negative = inhibition	Potency
Cc1ccc2nc3sc(=O)sc3nc2c1	2.89% [at 19 µM]	–
O=C1C(I)=CC(=C(c2cc(I)c(O)c(I)c2)c2ccccc2C(=O)O)C=C1I	-5.55% [at 42.5 µM]	–
CN1CSC(=S)N(C)C1	–	inactive
Cc1cc(C)c(C(=O)P(=O)(c2ccccc2)c2ccccc2)c(C)c1	-7.53%	–
OCC(c1ccc(Cl)cc1)c1ccc(Cl)cc1	-1.79%	–
CO/C=C(/C(=O)OC)c1ccccc1Oc1cc(Oc2ccccc2C#N)ncn1	–	61.1 µM (active)
C=CC(=O)OCCCC	-0.251%	–
N#CCCNCCC#N	-0.0183%	–
N#Cc1cc([N+](=O)[O-])ccc1N	-0.395%	–
Cc1cc(C(C)(C)c2ccc(O)c(C)c2)ccc1O	8.34%	–
CC(C)(C)OCC1CO1 (stereo not drawn)	-0.164%	–
Oc1c(I)cc(I)cc1I	1.35%	–
Cc1nnc2n1-c1sc(CCc3ccc(CC(C)C)cc3)cc1C(c1ccccc1Cl)=NC2C (stereo not drawn)	5.14% [at 42.5 µM]	–
OC(Cc1ccccc1Cl)(Cn1[nH]cnc1=S)C1(Cl)CC1 (stereo not drawn)	-0.0786%	–
CNC(=O)Oc1cc(C)c(SC)c(C)c1	3.86%	–
CCN(CC)C(=O)Cl	2.15%	–
CC(c1ccccc1)(c1ccc(O)cc1)c1ccc(O)cc1	-7.59%	–
Cc1ccc(N(SC(F)(Cl)Cl)S(=O)(=O)N(C)C)cc1	–	61.1 µM (active)
